Drawing on the supplement of paper PMC9402605, this text covers egg-laying rate for 25 compounds.

± gives the standard deviation of the averaged measurements.

For the assay, the system named is Caenorhabditis elegans N2. Kind of assay: egg-laying rate relative to DMSO control (serotonin + nicotine background) (fraction of control); higher = more egg-laying. To be noted: background: 12.3 mM serotonin + 7.7 mM nicotine; 60 µM; 1 h. On the procedure:
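About 20 young-adult wild-type C. elegans (N2) per well in 96-well plates were exposed to 60 uM compound for 1 h at room temperature, either in M9 buffer (to find stimulators) or in 12.3 mM serotonin + 7.7 mM nicotine (NS, to find inhibitors). Eggs per worm per hour were counted by automated imaging and normalised to the mean of proximal DMSO control wells. Values average the primary screen and two retests of the worm-active (wactive) Egl modulators.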
In the case of `c1csc(-c2cnc3ccccc3n2)c1` [wact-21], the egg-laying rate was 0.816 ± 0.081.

As to `O=[N+]([O-])c1ccc(N2CCN(CC3CC=CCC3)CC2)cc1` (stereo not given) [wact-47], the egg-laying rate came out at 1.13 ± 0.076.

Turning to `Cc1ccccc1C(=O)NCCc1ccccc1` [wact-406], the egg-laying rate worked out at 0.394 ± 0.22. For `O=[N+]([O-])c1ccc(N2CCN(CC3CC4C=CC3C4)CC2)cc1` (stereo not given) [wact-46] the value was 1.34 ± 0.22.

On to `O=[N+]([O-])c1ccc(N2CCN(CC3CCCCC3)CC2)cc1` [wact-45], for which the egg-laying rate turned out to be 0.994 ± 0.16.

On to `Cc1ccn2cc(-c3ccc(F)cc3)nc2c1` [wact-436], for which the egg-laying rate was 0.478 ± 0.25. For `CCCCOC(=O)Nc1ccc([N+](=O)[O-])cc1` [wact-419] the value was 0.733 ± 0.18; for `COc1ccc(C=Cc2ccccn2)cc1` [wact-622], 0.373 ± 0.18; for `Cc1ccc(-c2cnc(-c3ccncc3)o2)cc1` [wact-23], 0.55 ± 0.19. With `Clc1ccc(-c2cn3ccsc3n2)cc1` [wact-1], the egg-laying rate was 0.584 ± 0.24. As to `CCOc1ccc(C(=O)c2cccs2)cc1` [wact-471], the egg-laying rate is 1.02 ± 0.22. For the compound `CCSc1nnc(-c2ccc(Cl)cc2Cl)o1` [wact-4], the egg-laying rate was 0.795 ± 0.052. As to `O=[N+]([O-])c1ccc(CSc2ccc(Cl)cc2)cc1` [wact-3], the egg-laying rate came to 0.473 ± 0.36. With `O=[N+]([O-])c1ccc(-n2ccc3ccccc32)cc1` [wact-213] the figure was 0.444 ± 0.061.

On to `O=C(Nc1cccc(Cl)c1)N1CCN(c2ccc([N+](=O)[O-])cc2)CC1` [wact-31], for which the egg-laying rate was 1.03 ± 0.29. As to `Brc1cccc(-c2cn3ccccc3n2)c1` [wact-435], the egg-laying rate came to 0.712 ± 0.25. For `c1ccc(CSc2nnc(-c3ccccc3)o2)cc1` [wact-38] the value was 0.966 ± 0.24; for `O=C1CC(N2CCN(c3ccc([N+](=O)[O-])cc3)CC2)C(=O)N1c1ccccc1F` (stereo not given) [wact-56], 1.06 ± 0.17; for `O=C(Nc1ccc(I)cc1)c1ccco1` [wact-27], 0.759 ± 0.099.

With `CCC1CCC(N2CCN(c3ccc([N+](=O)[O-])cc3)CC2)CC1` (stereo not given) [wact-6], the egg-laying rate was determined as 0.999 ± 0.56. Consider `Cc1ccccc1C(=O)NCCSC1CCCCC1` [wact-494], for which the egg-laying rate was found to be 0.524 ± 0.2. With `Ic1cccc(-c2nnc(-c3ccccc3)o2)c1` [wact-51] the figure was 0.995 ± 0.094; with `Fc1ccc(-c2cn3ccsc3n2)cc1` [wact-433], 0.471 ± 0.016. With `O=[N+]([O-])c1ccc(N2CCc3ccccc3C2)nc1` [wact-421] the figure was 0.435 ± 0.099; with `CCc1ccc(-c2cn3ccsc3n2)cc1` [wact-434], 0.474 ± 0.18.
